The results in this text go back to paper PMC4336329 (PLoS ONE, 2015).

The campaign covered roughly 310,000 compounds. About 14,000 (4.5%) showed an effect of 50% or more. Effects have a minus sign here. The full list was thinned out, with strong results kept by preference.
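Further: peak tail current of the secondary pulse compared with the same well before compound.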

Chain of human ether-à-go-go-related gene (hERG) potassium channel (Q12809 whole entry, looked up): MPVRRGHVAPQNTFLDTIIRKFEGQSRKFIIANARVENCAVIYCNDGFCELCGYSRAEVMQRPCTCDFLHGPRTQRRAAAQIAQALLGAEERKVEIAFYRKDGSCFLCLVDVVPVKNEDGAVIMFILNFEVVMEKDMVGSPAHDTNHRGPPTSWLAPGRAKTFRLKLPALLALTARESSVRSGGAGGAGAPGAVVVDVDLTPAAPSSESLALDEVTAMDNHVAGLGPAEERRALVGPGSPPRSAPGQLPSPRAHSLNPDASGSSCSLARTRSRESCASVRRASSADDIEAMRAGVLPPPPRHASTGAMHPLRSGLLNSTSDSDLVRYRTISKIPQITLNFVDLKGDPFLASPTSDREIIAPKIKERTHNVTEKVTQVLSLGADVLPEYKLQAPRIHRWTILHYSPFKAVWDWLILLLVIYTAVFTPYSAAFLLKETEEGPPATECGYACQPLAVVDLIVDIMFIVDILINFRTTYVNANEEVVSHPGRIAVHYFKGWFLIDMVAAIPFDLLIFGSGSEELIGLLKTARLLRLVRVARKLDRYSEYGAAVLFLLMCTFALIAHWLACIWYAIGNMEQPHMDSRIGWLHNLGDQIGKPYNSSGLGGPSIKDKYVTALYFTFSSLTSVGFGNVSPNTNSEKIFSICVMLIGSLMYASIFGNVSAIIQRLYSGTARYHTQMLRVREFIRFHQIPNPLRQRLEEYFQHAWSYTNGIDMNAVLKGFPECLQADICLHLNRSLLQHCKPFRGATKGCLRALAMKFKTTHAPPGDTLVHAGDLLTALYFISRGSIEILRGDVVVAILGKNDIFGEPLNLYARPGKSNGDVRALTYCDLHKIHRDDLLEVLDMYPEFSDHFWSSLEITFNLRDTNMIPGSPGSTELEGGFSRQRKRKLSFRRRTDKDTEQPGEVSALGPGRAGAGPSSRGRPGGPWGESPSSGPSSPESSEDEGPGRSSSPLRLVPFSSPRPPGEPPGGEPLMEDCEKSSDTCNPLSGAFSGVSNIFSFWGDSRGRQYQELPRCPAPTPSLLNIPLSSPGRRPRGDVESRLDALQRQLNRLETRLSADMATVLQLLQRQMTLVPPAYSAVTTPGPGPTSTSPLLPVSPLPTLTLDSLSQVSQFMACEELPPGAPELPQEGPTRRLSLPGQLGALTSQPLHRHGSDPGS

The test concerns the target human ether-à-go-go-related gene (hERG) potassium channel (human, UniProt Q12809). Nature of the test: primary screen, population patch clamp on CHO cells stably expressing hERG; higher = less effect of the substance.
Consider `Cn1nnc2c[n+](CC(=O)c3ccc(Cl)cc3)cc(Br)c21.[Br-]`, for which the “hERG current change (%, negative = inhibition) at 10uM” value is given as -24.7%. With `CC1(C)CC(=O)C(C(=O)c2ccccc2)C(=O)C1Cl` (stereo not shown), the “hERG current change (%, negative = inhibition) at 10uM” value is 3.06%.

As for `CC(=O)N1CCC(C(=O)NC2CCCc3c2cnn3-c2cc(F)cc(F)c2)CC1` (stereo not shown), the “hERG current change (%, negative = inhibition) at 10uM” value is recorded as -4.52%.

As to `COCCn1c(SCC(=O)N2CC(=O)Nc3ccccc32)nc2ccccc2c1=O`, the “hERG current change (%, negative = inhibition) at 10uM” value is recorded as -26.9%. In the case of `CCCCCSc1cc(OC)c(CCN)cc1OC.O=C(O)/C=C\C(=O)O`, the “hERG current change (%, negative = inhibition) at 10uM” value is recorded as -35.9%. The value for `COc1ccc(-n2cnc3cc(C(=O)N4CCOCC4)ccc32)cc1` was -15.6%; that for `C#CCNc1c2c(nc3ncnn13)CC(C)CC2` (stereo not shown) was -10.7%. The value for `Nc1nc(CSC(=S)N2CCN(c3ccccc3)CC2)nc(Nc2ccccc2)n1` was 0.151%; that for `CCOc1ccc(OCc2cccc(C(=O)N(CC)CC)c2)cc1` was -67.6%. The value for `N#C/C(=C/c1ccccc1)C(=O)OCC(=O)Nc1ccccc1[N+](=O)[O-]` was 8.46%. `O=c1c(Cl)c(Nc2cccc(Cl)c2)cnn1-c1nc2ccccc2s1`: the “hERG current change (%, negative = inhibition) at 10uM” value came to -2.51%.

Regarding `COc1ccc2c(c1)CC/C(=C/c1ccccn1)C2=O`, the “hERG current change (%, negative = inhibition) at 10uM” value is reported as 3.19%.

Consider `Cc1cc(=O)n2nc(N3CCC(C(=O)NCc4ccc(F)cc4)CC3)sc2n1`, for which the “hERG current change (%, negative = inhibition) at 10uM” value is -55.5%.

Consider `O=C(Nc1ccc2c(c1)nc1n2CCCCC1)c1cc(S(=O)(=O)N2CCOCC2)ccc1Cl`, for which the “hERG current change (%, negative = inhibition) at 10uM” value is reported as -15.5%. In the case of `CC(C)C1Oc2ccccc2N(CC(=O)N(C)C2CCCCC2)C1=O` (stereo not shown) it was -10.1%; in that of `Cc1c(NC(=S)N/N=C/C=C/c2ccccc2)c(=O)n(-c2ccccc2)n1C`, 11.2%; in that of `COC(=O)C1=C(C(=O)OC)[C@@H]2N(C)c3ccc(OC)cc3[C@@]23C[C@@H](C(=O)OC)N(C(=O)C2CCC2)C3=N1`, -50%. The value for `O=C(c1cc(-c2ccc(Cl)cc2Cl)on1)N1CCN(C(=O)c2ccco2)CC1` was -70.2%; that for `COc1cccc(CN2CCN(Cc3cc4ccccc4o3)CC2CCO)c1` (stereo not shown) was -10.7%; that for `NC(=O)c1ccccc1N=Cc1cccnc1` was -21%. The value for `Cc1cc(C)n(-c2nc(NC(C)(C)C)nc(NC(C)(C)C)n2)n1` was -6.46%.

With `CCCN(c1ccccc1C(=O)O)S(=O)(=O)c1ccc2c(c1)n(C)c(=O)n2C`, the “hERG current change (%, negative = inhibition) at 10uM” value is 19.8%. The value for `S=c1[nH]nc(COc2ccccc2)n1/N=C/c1ccncc1` was 7.06%. In the case of `Cc1cc(C)nc(/N=C(\N)N(Cc2ccccc2)Cc2ccccc2)n1` it was -70.6%; in that of `O=C(O)/C=C/c1cnc2ccccc2n1`, 16.6%.

For the compound `COc1ccc(C)cc1NC(=O)C1CCCCC1C(=O)O` (stereo not shown), the “hERG current change (%, negative = inhibition) at 10uM” value was 14.7%. The value for `Cn1ccnc1C(=O)c1cc(=O)c2ccccc2o1` was 8.14%; that for `Cc1nn(-c2ccccc2)c(C)c1C(=O)NCc1ccc(F)cc1` was -53.2%. Regarding `COc1ccc(C(CNc2nc(-c3cccnc3)nc3ccccc23)N(C)C)cc1` (stereo not shown), the “hERG current change (%, negative = inhibition) at 10uM” value is -59.2%.

Take `CN1CCN(C(=O)CCCOc2ccc(Cl)cc2Cl)CC1`: the “hERG current change (%, negative = inhibition) at 10uM” value was -61.6%. The value for `O=C(Nc1ccc(F)c(Cl)c1)c1ccc2c(=O)n3c(nc2c1)CCCCC3` was -36.6%; that for `O=C(c1ccc(Cl)c([N+](=O)[O-])c1)N1CCN(Cc2ccc3c(c2)OCO3)CC1` was -26.7%; that for `Cc1ccc(NC(=O)Cn2c(-c3ccc(F)cc3)cnc2SCC(=O)Nc2c(C)cccc2C)cc1` was 16%. The value for `Cc1cc2c(C)nc(N/N=C/c3ccccc3)nc2o1` was -27.6%; that for `CCC(=O)OCCn1c(Br)nc2c1c(=O)[nH]c(=O)n2C` was -0.796%. As for `COc1ccc(C(=S)N2CCOCC2)cc1OC(=O)c1cccc([N+](=O)[O-])c1`, the “hERG current change (%, negative = inhibition) at 10uM” value is given as -39.9%.

With `CN1CCN(c2nc(NCCOC34CC5CC(CC(C5)C3)C4)nc(OCC(F)(F)F)n2)CC1`, the “hERG current change (%, negative = inhibition) at 10uM” value was -60.8%.

Turning to `CC1CCCCN1CCCNc1ccc(C(CC(N)=O)NC(=O)Cc2cccc3ccccc23)cc1[N+](=O)[O-]` (stereo not shown), the “hERG current change (%, negative = inhibition) at 10uM” value was -14.6%.

In the case of `CCCOc1ccc(C(C)=O)cc1CSCCC#N`, the “hERG current change (%, negative = inhibition) at 10uM” value amounted to -1.08%. The value for `CCn1c(SCC(=O)NC(=O)NC(C)(C)C)nc2ccccc21` was 4.41%; that for `COc1ccc(OCCOC(=O)c2nc3nccc(C)n3n2)cc1` was -3.15%. The value for `Cc1ccccc1C(=O)Nc1c(C(=O)N(CCN(C)C)Cc2ccco2)oc2ccccc12` was -79.7%; that for `O=C(c1cc2ccccc2oc1=O)N1CCN(CCc2ccccc2)CC1` was -71.8%. In the case of `CCc1noc(C)c1C(=O)N1CCCC(N2CCN(c3ccc(F)cc3)CC2)C1` (stereo not shown), the “hERG current change (%, negative = inhibition) at 10uM” value is listed as -27.2%.

As to `COc1ccc(NC(=O)CN2CCN(C3c4ccccc4-c4ccccc43)CC2)c(OC)c1`, the “hERG current change (%, negative = inhibition) at 10uM” value is -10.5%. In the case of `O=C(c1cc(COc2ccc(F)cc2F)on1)N1CCOCC1` it was 17.7%; in that of `Cc1ccsc1C(=O)C1CCCN(Cc2cn(C)nc2-c2ccccc2)C1` (stereo not shown), -32.1%; in that of `CCN(CC)CCCNC(=O)c1cc2c(Cl)nc3ccccc3c2s1`, -47.1%. In the case of `CCCCOC(=O)Nc1cccc(Cl)c1C` it was -15.6%. As for `O=C(C[n+]1ccn(CCCNP2(=O)C=C(c3ccccc3)OC(c3ccccc3)=C2)c1)c1ccccc1.[Br-]`, the “hERG current change (%, negative = inhibition) at 10uM” value is -22.8%. `N/C(=N\OC(=O)C12CC3CC(CC(C3)C1)C2)c1ccccc1`: the “hERG current change (%, negative = inhibition) at 10uM” value was -11.1%.

With `CCN(CC)CCCN(Cc1cc2cc(OC)ccc2[nH]c1=O)C(=O)Nc1ccc(F)cc1`, the “hERG current change (%, negative = inhibition) at 10uM” value is listed as -69.9%. In the case of `COCCCNC(=O)CN1CCN(Cc2ccc(Cl)cc2)C1=O` it was 1.74%. In the case of `Cc1[nH]c2ccccc2c1/C=N\NC(=O)c1ccco1` it was 11.1%; in that of `Cc1ccc(NS(=O)(=O)c2ccc(C(=O)N3CC(C)OC(C)C3)cc2)cc1` (stereo not shown), 14.2%. In the case of `COC(=O)C1C(O)=C(C=NCc2ccccc2)C(=O)CC1(C)C` (stereo not shown) it was -5.13%; in that of `CC1(C)CC(O)CC(C)(C)N1CC(O)COCCOc1ccc(Br)cc1` (stereo not shown), -42.4%; in that of `O=C(CCc1ccccc1)Nc1ccc(S(=O)(=O)N2CCOCC2)cc1`, -28.1%. `CC(C)(CN1CCCCC1)NS(=O)(=O)c1ccc(Cl)cc1`: the “hERG current change (%, negative = inhibition) at 10uM” value is listed as -13.4%. In the case of `O=C(CCn1cnnn1)Nc1cccc(F)c1` it was 21.3%. The value for `Cc1ccc(/C=C2\SC(=S)N(CCC(=O)NNS(=O)(=O)c3ccc(C)cc3)C2=O)cc1` was 28.8%; that for `COC(=O)c1cc(C#N)c(OC(C)C)nc1C` was -6.52%; that for `Cc1cccn2c(=O)c(/C=C(\C#N)S(=O)(=O)c3ccccc3)c(N3CCCCC3)nc12` was 9.28%. Take `COc1cccc(N(CC(=O)NC(C)c2ccccc2)S(C)(=O)=O)c1` (stereo not shown): the “hERG current change (%, negative = inhibition) at 10uM” value is 22.3%.

Consider `Cc1occc1C(=O)N1CCCC(Nc2ccc(F)cc2)C1` (stereo not shown), for which the “hERG current change (%, negative = inhibition) at 10uM” value was -3.68%. The value for `COc1ccccc1OCCNC(=O)C(=O)c1c[nH]c2ccccc12` was 5.02%. Regarding `O=C(NC1CC(=O)N(c2ccc(F)cc2)C1)N1CCN(C(=O)c2ccco2)CC1` (stereo not shown), the “hERG current change (%, negative = inhibition) at 10uM” value was -63%. In the case of `Cc1ccc(S(=O)(=O)N2CCN(C(=O)c3cc(S(=O)(=O)N(C)C)ccc3N3CCCC3)CC2)cc1` it was -11.1%; in that of `COc1cc(CCC(=O)Nc2ccc(Cl)c(C(F)(F)F)c2)cc(OC)c1OC`, 13.1%; in that of `Cc1ccc(CN2CCN(Cc3cnc(C)[nH]3)CC2CCO)cc1` (stereo not shown), 10.8%. In the case of `O=C(c1ccccc1)N1CCC2(CC1)NCCc1[nH]cnc12` it was 26.6%. As to `COc1ccc(N(CC(=O)NCCSCc2ccc(C)cc2)S(=O)(=O)c2ccccc2)cc1`, the “hERG current change (%, negative = inhibition) at 10uM” value amounted to 3.04%. In the case of `CCOc1ccc(CN2CCCC(CO)(Cc3ccc(F)cc3)C2)cc1` (stereo not shown) it was -62%; in that of `Cc1ccc(S(=O)(=O)N2CCN(C(=O)c3ccc(-n4cncn4)c([N+](=O)[O-])c3)CC2)cc1`, -52.5%. The value for `CCCCN(C(=O)NC(=O)Nc1ccccc1OC)S(C)(=O)=O` was -2.42%; that for `CC(=O)Nc1cc(C(=O)N2CCc3ccccc3C2)ccc1Sc1ccc(F)cc1` was -55.4%. The value for `COc1ccc(CN(C)Cc2ccccc2)c(OC)c1OC` was -16.9%; that for `CC1(C)O[C@@H]2C[C@H]3[C@@H]4CCC5=CC(=O)C=C[C@]5(C)[C@@]4(F)[C@@H](O)C[C@]3(C)[C@]2(C(=O)CO)O1` was 13.7%.

Consider `CN1CCN(C(=O)C23CCC(C)(c4nc5ccccc5nc42)C3(C)C)CC1` (stereo not shown), for which the “hERG current change (%, negative = inhibition) at 10uM” value is reported as -53.3%. The value for `O=c1c(Br)c(N2CCCCC2)cnn1-c1ccccc1` was -16.5%; that for `Cc1ccc(C(=O)Nc2ccc(N3CCN(C(=O)c4cccs4)CC3)cc2)c(Cl)c1` was -5.13%. Turning to `Cc1oc2c(CN3CCCCC3C)c(O)ccc2c(=O)c1-c1ccccc1` (stereo not shown), the “hERG current change (%, negative = inhibition) at 10uM” value is given as -27.6%. On to `COc1ccc(CCNC(=O)C2CC3Cn4c(nc5cc(Cl)c(Cl)cc54)C3N2C)cc1` (stereo not shown), for which the “hERG current change (%, negative = inhibition) at 10uM” value is recorded as -23.5%. In the case of `CC(C)Cc1nnc(NC(=O)CCC(=O)N2CCN(c3ccccc3)CC2)s1` it was 13.2%. As for `CCN1CCN(c2ccc(S(=O)(=O)N3CCCCC3)cc2NC(=O)c2cccc(Cl)c2)CC1`, the “hERG current change (%, negative = inhibition) at 10uM” value is -34.6%. In the case of `CCn1c(=N)n(CCOc2ccc(OC)cc2)c2ccccc21` it was -55.1%. In the case of `Cc1ccc(-c2ccc(=O)n(CC(=O)NCCN3C(C)CCCC3C)n2)cc1` (stereo not shown) it was 0.00388%; in that of `O=C(Cc1ccccc1)N1CCC(C(=O)N2CCN(c3ccc(F)cc3)CC2)CC1`, -56.6%.
